# Assay results reported in PubChem BioAssay.
# Calls of active or inactive are those of the source.
# Assays:
# [1] = small molecules captured by biotinylated probe aFSTL3 – biochemical, small-molecule microarray, fluorescence 635/667, stem cell growth factor project, primary screen (AID 1064); details: higher = more signal;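 further: measures binding of the biotinylated anti-FSTL3 antibody to printed compounds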
# [2] = binders from COS7 lysate, DM2A8 probe, primary screen, torsin A project, cell lysate, small-molecule microarray, fluorescence 635/667 (AID 1065); details: higher = more signal, COS7 lysate expressing mutant human TOR1A
# [3] = small molecules captured by biotinylated probe aFGF2 – biochemical, small-molecule microarray, fluorescence 635/667, stem cell growth factor project, primary screen (AID 1067); details: higher = more signal;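 further: measures binding of biotinylated aFGF2 protein to printed compounds on slides; z-score merges feature fluorescence and signal-to-noise across triplicate slides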
# [4] = small molecules captured by biotinylated probe aFGF10 – biochemical, small-molecule microarray, fluorescence 635/667, stem cell growth factor project, primary screen (AID 1071); details: higher = more signal;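 further: score merges 667 nm spot intensity and signal to noise from triplicate slides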
# [5] = target: Neurogenic locus notch homolog protein 2 (Homo sapiens) (UniProt Q04721); test: small molecules binding Notch2 protein – biochemical, small-molecule microarray, 635 nm fluorescence, stem cell growth factors, primary screen (AID 1073); details: higher = more signal
# [6] = target: Pro-neuregulin-1, membrane-bound isoform (Homo sapiens) (UniProt Q02297); test: small molecules binding neuregulin-1 protein – biochemical, small-molecule microarray, fluorescence 635/667, psychiatric disease protein project, primary screen (AID 1075); details: NRG1 binding, 635 nm fluorescence, higher = more signal;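 further: score combines 667 nm spot fluorescence with signal to noise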
# [7] = test system: Neuregulin-1 EGF-like domain; test: small molecules binding NRG1 EGF domain – biochemical, small-molecule microarray, 635 nm fluorescence, primary screen (AID 1081); details: higher = more signal;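 further: binding of the protein to compounds printed on small-molecule microarray slides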
# [8] = FRG1 expression reporter modulators in myotubes – cell-based, C2C12 myotubes, firefly/Renilla luciferase, luminescence, FRG1 inhibition for FSHD, primary screen (AID 1084); details: FRG1 promoter luciferase, higher = more signal, called active from +8 up or from −8 down
# [9] = small molecules captured by biotinylated probe aFST – biochemical, small-molecule microarray, fluorescence 635/667, stem cell growth factor project, primary screen (AID 1086); details: higher = more signal;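 further: score merges 667 nm fluorescence with signal-to-noise of each printed compound spot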
# [10] = binders of probe aHhip on microarray, primary screen, stem cell growth factor project, biochemical, small-molecule microarray, fluorescence 635/667 (AID 1087); details: higher = more signal;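 further: score merges spot fluorescence at 667nm with spot signal to noise ratio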
# Sequence of Pro-neuregulin-1, membrane-bound isoform (Homo sapiens) (Q02297 whole entry, looked up, the tested form may be a part, canonical isoform): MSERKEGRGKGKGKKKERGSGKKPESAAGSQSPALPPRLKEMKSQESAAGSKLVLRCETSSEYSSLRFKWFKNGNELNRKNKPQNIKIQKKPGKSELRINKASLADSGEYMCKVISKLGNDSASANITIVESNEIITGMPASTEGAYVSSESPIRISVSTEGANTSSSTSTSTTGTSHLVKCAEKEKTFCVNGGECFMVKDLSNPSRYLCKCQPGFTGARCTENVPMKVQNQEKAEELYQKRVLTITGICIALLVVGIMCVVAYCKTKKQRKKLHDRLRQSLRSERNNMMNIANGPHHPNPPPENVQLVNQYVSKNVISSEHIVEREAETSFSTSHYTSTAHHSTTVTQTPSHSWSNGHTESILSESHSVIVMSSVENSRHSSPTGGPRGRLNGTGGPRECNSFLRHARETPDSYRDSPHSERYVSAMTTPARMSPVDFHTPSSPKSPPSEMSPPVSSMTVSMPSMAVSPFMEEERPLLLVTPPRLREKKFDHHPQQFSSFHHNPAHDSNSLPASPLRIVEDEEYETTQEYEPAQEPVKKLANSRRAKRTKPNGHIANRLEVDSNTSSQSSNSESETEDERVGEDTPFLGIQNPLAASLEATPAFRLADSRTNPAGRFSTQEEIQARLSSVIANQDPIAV
# Sequence of Neurogenic locus notch homolog protein 2 (Homo sapiens) (Q04721 whole entry, looked up, canonical isoform): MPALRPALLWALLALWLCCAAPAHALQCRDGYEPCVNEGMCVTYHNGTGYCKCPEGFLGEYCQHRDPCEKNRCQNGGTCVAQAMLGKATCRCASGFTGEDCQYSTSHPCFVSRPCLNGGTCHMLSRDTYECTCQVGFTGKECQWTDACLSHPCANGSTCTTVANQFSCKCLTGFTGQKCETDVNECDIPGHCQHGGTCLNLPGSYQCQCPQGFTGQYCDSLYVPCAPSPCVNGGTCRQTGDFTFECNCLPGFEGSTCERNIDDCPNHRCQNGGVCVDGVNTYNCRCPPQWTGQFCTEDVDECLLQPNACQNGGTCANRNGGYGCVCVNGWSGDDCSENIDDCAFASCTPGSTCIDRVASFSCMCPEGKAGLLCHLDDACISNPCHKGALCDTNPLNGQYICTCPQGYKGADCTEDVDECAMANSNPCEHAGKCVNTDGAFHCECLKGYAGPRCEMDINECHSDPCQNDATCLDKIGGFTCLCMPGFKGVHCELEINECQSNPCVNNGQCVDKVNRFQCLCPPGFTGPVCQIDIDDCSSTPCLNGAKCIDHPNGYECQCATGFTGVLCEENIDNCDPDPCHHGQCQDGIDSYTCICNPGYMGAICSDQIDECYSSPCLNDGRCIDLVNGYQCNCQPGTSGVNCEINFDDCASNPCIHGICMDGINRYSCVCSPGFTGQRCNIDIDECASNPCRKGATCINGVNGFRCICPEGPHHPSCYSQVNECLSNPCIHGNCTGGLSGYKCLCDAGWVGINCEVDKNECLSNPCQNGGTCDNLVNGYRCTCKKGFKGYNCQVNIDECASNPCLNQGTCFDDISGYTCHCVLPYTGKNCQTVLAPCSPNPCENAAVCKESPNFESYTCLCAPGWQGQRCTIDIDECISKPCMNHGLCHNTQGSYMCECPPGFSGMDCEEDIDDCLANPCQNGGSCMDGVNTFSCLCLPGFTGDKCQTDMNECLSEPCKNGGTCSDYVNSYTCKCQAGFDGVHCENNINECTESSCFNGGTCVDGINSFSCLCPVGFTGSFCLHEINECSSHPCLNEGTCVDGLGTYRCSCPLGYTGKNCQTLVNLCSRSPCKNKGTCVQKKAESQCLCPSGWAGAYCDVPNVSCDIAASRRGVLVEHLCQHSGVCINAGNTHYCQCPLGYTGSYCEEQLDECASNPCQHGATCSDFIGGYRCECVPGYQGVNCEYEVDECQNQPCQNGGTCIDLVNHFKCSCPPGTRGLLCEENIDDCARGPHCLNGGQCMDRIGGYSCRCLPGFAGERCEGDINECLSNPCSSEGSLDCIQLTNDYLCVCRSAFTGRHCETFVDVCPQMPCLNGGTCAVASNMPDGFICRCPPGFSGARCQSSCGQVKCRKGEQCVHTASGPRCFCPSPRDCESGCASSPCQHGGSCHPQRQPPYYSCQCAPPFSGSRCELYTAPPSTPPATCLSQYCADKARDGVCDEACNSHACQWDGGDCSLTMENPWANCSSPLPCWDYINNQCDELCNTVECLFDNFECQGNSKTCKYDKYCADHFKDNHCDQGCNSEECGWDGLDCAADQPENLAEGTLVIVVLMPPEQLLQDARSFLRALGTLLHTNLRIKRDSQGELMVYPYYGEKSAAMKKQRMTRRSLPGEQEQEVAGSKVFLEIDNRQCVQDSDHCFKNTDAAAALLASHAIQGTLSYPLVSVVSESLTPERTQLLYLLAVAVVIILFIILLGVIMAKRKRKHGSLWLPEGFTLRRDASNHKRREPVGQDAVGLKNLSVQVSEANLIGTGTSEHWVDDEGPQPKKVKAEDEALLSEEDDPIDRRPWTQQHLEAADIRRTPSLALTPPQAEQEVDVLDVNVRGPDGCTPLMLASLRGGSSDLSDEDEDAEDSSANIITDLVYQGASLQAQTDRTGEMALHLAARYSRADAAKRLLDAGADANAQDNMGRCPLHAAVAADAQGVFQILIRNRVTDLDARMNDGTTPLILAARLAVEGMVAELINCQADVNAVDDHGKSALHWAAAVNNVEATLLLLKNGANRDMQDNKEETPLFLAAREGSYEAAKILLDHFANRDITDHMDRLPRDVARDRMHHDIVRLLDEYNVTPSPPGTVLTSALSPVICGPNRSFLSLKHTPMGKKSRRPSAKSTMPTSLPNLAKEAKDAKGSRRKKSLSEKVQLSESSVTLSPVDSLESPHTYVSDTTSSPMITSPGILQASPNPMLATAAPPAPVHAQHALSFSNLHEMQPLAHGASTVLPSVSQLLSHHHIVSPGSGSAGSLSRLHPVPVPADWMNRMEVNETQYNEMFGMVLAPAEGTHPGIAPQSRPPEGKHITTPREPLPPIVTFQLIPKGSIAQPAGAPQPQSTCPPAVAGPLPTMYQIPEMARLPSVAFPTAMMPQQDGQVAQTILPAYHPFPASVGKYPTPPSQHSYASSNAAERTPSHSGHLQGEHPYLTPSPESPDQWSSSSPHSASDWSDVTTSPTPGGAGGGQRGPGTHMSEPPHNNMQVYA
SMILES,composite z-score [1],composite z-score [2],composite z-score [3],composite z-score [4],composite z-score [5],composite z-score [6],composite z-score [7],z-score [8],composite z-score [9],composite z-score [10]
COCCOC(=O)N1C(=O)[C@@]2(c3ccccc31)[C@H](c1ccc(O)cc1)N1[C@H](c3ccccc3)[C@H](c3ccccc3)OC(=O)[C@H]1[C@@H]2C(=O)N1CCN(c2ncccn2)CC1,-0.224,0.23,0.0019,0.644,0.618,0.647,1.07,-1.27 (inactive),-0.165,-0.0903
CCOC(=O)C[C@H]1[C@H](OC(=O)c2cc3ccccc3oc2=O)[C@@H](NC(=O)c2ccccc2)c2cc(OCCCO)ccc2N1C(=O)c1ccccc1,-0.319,0.524,-0.105,0.462,1.17,0.0287,0.819,1.57 (inactive),0.349,-0.199
Cc1cc(C)c(C(O)C2C=CC3C(=O)N(c4ccccc4)C(=O)C3N2Nc2ccccc2F)c(C)c1 (stereo not given),-0.0327,-0.437,-0.01,-0.0495,0.565,1.07,1.09,0.717 (inactive),0.439,0.0854
COC(=O)[C@@]1(Cc2ccc(F)cc2)[C@H]2c3cc(C(=O)N(C)C)n(Cc4ccc(OC(F)(F)F)cc4)c3C[C@H]2CN1C(=O)c1ccccc1,-0.252,0.34,-0.12,0.369,0.708,0.109,0.429,0.306 (inactive),0.402,-0.305
C=C[C@H]1C(C(=O)OCC)=CC[C@@H](c2ccccc2)N1S(=O)(=O)c1ccc(C)cc1,0.131,0.431,0.16,0.693,1.25,1.04,0.779,-3.11 (inactive),0.992,-0.266
C=CCC(OC(C)=O)[C@@H]1[C@@H](N(Cc2ccc(-c3cccc(C(F)(F)F)c3)o2)C(=O)Cc2ccc(OC)cc2)c2cc(OCCCO)ccc2N1C(=O)c1ccc(-c2ccccc2)cc1 (stereo not given in full),-0.124,0.004,-0.0796,0.0554,-0.57,0.168,0.0604,-0.461 (inactive),0.214,0.382
Cc1ccc(NN2C(C(O)c3c(F)cccc3Cl)C=CC3C(=O)N(C4CCCCC4)C(=O)C32)cc1 (stereo not given),1.14,0.44,0.0749,0.507,1.55,1.46,1.06,0.0701 (inactive),0.697,-0.254
C#CCN([C@@H](Cc1ccccc1)C(=O)OC)[C@@H](/C=C/C1CC1)[C@H](O)Cc1ccccc1,1.2,0.0218,-0.114,-0.181,-0.875,-0.445,-0.351,-4.13 (inactive),-0.283,-0.169
COCCCNC(=O)[C@@]1(Sc2ccc(C)cc2)CC(=O)N(C2Cc3ccccc3C2)[C@@H]1c1ccc(CO)cc1,0.667,-1.94,-0.16,-0.459,-1.12,1.47,1.32,-1.11 (inactive),-0.213,-0.164
CCCN1C(=O)[C@@]2(Cc3ccccc31)N=C(c1ccc(OCCCO)cc1)O[C@H]2c1ccccc1,0.654,0.27,-0.0909,0.181,0.697,1.55,1.21,-1.35 (inactive),0.193,-0.0852
Cc1ccc(S[C@]2(C(=O)NCCN3CCOCC3)CC(=O)N(Cc3ccccc3Cl)[C@@H]2c2ccc(CO)cc2I)cc1,0.75,1.78,0.0027,-0.142,-0.675,1.15,1.04,-2.03 (inactive),-0.387,0.302
COc1ccc(CCNC(=O)[C@@H]2c3ccccc3C(=O)N(C3CCCCC3)[C@H]2c2ccc(CO)cc2)cc1,0.0003,1.3,0.104,0.329,0.785,1.05,1.24,-0.335 (inactive),0.246,-0.0645
CCCCCCCCCC(O)C1C=CC2C(=O)N(c3ccccc3)C(=O)C2N1Nc1cc(OC)c(OC)c(OC)c1 (stereo not given),-0.0386,-0.666,0.0166,0.23,0.45,0.856,0.487,0.393 (inactive),0.199,-0.13
Cc1ccc(C(C)CC(O)C2C=CC3C(=O)N(c4ccccc4)C(=O)C3N2Nc2ccccc2)o1 (stereo not given),-0.172,-0.314,-0.087,0.504,1.65,1.18,1.21,-0.0963 (inactive),1.51,0.113
COC(=O)c1c(CC[C@@H](CO)NC(=O)N[C@@H](C)Cn2cc(-c3ccccn3)nn2)oc(C(C)=O)c1C(=O)OC,-0.291,0.334,-0.076,0.384,-0.127,1.66,1.29,0.224 (inactive),-0.205,-0.0237
COC(=O)C1(CC(C)C)C=C2C(=C(c3ccccc3)C(=O)C2C)CN1 (stereo not given),1.92,0.442,0.669,0.746,1.1,1.02,0.78,1.19 (inactive),1.15,0.935
COc1cc2c(cc1O)C(c1cccs1)N(Cc1cc3c(cc1Br)OCO3)CC2 (stereo not given),-0.0508,0.58,0.0797,1.3,1.56,2.08,1.45,0.364 (inactive),1.23,0.0881
COC(=O)[C@@]1(Cc2ccc(OC)cc2)[C@H]2c3cc(C(=O)N4CCCC4)n(CCO)c3C[C@H]2CN1C(=O)c1ccccc1,0.0734,-0.562,0.418,1.18,1.55,1.77,0.764,1.45 (inactive),0.691,0.34
O=C(c1ccccc1)N1C(=O)[C@]2(Cc3ccccc31)N=C(c1ccc(OCCCO)cc1)O[C@@H]2c1ccccc1,-0.203,-0.0033,-0.061,0.821,0.562,1.61,1.3,-1.76 (inactive),0.313,0.252
CC(C)C(CO)N1C(=O)[C@@H]2C3C(=O)OCCC/C=C\[C@H]3OC23C=CCN(c2ccc4ccccc4c2)C(=O)[C@@H]13 (stereo not given in full),-0.08,-0.623,-0.076,-0.12,-1,0.99,1.48,0.759 (inactive),-0.412,0.176
O=C(Cc1ccccc1)[C@H]1C2C=CCCC(c3ccccc3)=C2CN1Cc1ccccc1 (stereo not given in full),-0.138,1.24,-0.085,0.0623,-0.0515,-0.473,-0.122,-1.2 (inactive),-0.205,0.0722
